This is part of a sample that, as a whole, favours compounds with a hit. Of some 83,000 tested, about 20% had one in any assay.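 In brief: 96-well plates, 48 h treatment, single concentration, percent growth endpoint.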 Values without a mark were called inactive. The source made the active and inactive calls. The calls were made as follows: active = growth percent below 10; inactive = the rest.
Columns and labels:
Test in all cases: NCI-60 one-dose screen, 48 h (100 = growth as untreated, 0 = no growth, -100 = all killed)
Conditions in all cases: 10 µM unless noted
HCT-15 colon = test system: HCT-15 colon
HT29 colon = test system: HT29 colon
SNB-19 CNS = test system: SNB-19 CNS
U251 CNS = test system: U251 CNS
PC-3 prostate = test system: PC-3 prostate
SK-MEL-5 melanoma = test system: SK-MEL-5 melanoma
UACC-62 melanoma = test system: UACC-62 melanoma
SK-MEL-28 melanoma = test system: SK-MEL-28 melanoma
LOX IMVI melanoma = test system: LOX IMVI melanoma
SNB-75 CNS = test system: SNB-75 CNS

Row | Structure (SMILES) | growth (HCT-15 colon) | growth (HT29 colon) | growth (SNB-19 CNS) | growth (U251 CNS) | growth (PC-3 prostate) | growth (SK-MEL-5 melanoma) | growth (UACC-62 melanoma) | growth (SK-MEL-28 melanoma) | growth (LOX IMVI melanoma) | growth (SNB-75 CNS)
1 | O=C(Nc1ccc(Cl)cc1)Oc1c(Cl)c(Cl)c(Cl)c(Cl)c1Cl | 94.5% | 96.1% | 98.1% | 98% | 89.4% | 95.3% | 81.3% | 105% | – | –
2 | CCN1C(=O)N(CC)C2Nn3c(s/c(=C\c4ccccc4Br)c3=O)=NC21 (centres undefined) | 18.6% | 4.78% (active) | 26.6% | 4.95% (active) | 32.1% | 13% | 22.8% | 42.1% | 20.9% | –
3 | Fc1ccc(Cn2cc(CSc3nc4ccccc4o3)nn2)cc1 | 104% | 99.8% | 92.5% | 105% | 98.3% | 110% | 84.3% | 98.9% | 107% | –
4 | Cc1nc2sc(C(=O)Nc3cccc(Br)c3C)c(N)c2cc1C(O)c1ccccc1 (centres undefined) | 10.8% | 9.11% (active) | 25.4% | 2.74% (active) | 18.3% | -50.9% (active) | 18.5% | 55.9% | 16.3% | –
5 | NS(=O)(=O)c1ccc(-c2cc(-c3nnc(SCC(=O)Nc4ccc(C(=O)/C=C/c5ccc(Cl)cc5)cc4)n3-c3ccccc3)c3ccccc3n2)cc1 | 94.7% | 94.9% | 86.8% | 81.1% | 79.8% | 92.8% | 71% | 97% | 88% | –
6 | O=C(NC(Cc1nnc2n(Cc3ccccc3)c(=O)c3c4c(sc3n12)CCCC4)c1ccccc1)c1ccccc1 (centres undefined) | 138% | 106% | 99.1% | 111% | 96.7% | 96.1% | 85.9% | 110% | 109% | –
7 | CC(C)CCN(CCC(C)C)CC(O)c1cc2c(c3ccccc13)CCCC2 (centres undefined) | 59.4% | 32.2% | 97.8% | 72.9% | 66.4% | – | 49.8% | 94.7% | 51.9% | 91.6%
8 | Cc1ccc(C)c2c(C)c(C(=O)Nc3cccc(-n4cccn4)c3)oc12 | 49% [50 µM] | 48.2% [50 µM] | 87.2% [50 µM] | 70.9% [50 µM] | 38.8% [50 µM] | 44.3% [50 µM] | 73.9% [50 µM] | 86.7% [50 µM] | 62.2% [50 µM] | –
9 | COc1cc(/C=C2\CN(S(=O)(=O)c3ccccc3)C/C(=C\c3cc(CN4CCCCC4)c(O)c(OC)c3)C2=O)cc(CN2CCCCC2)c1O | -73.8% (active) | -66.7% (active) | -30.1% (active) | -76.7% (active) | -36.3% (active) | -94.8% (active) | 71% | -90.3% (active) | -87% (active) | –
10 | Nc1[nH]c(=S)nc2oc(-c3ccccc3)c(-c3ccccc3)c12 | 97.3% | 101% | 98% | 103% | 97.4% | 102% | 91.5% | 101% | 98% | –
11 | Fc1cccc(-c2ccc3c(c2)C2(CCNCC2)CN3)c1 | 94.9% | 93.1% | 112% | 107% | 98.1% | 97.4% | 87.4% | 116% | 92.2% | –
12 | COc1cc(OC)cc(-c2ccc(-c3ccc(C(=N)N)o3)o2)c1 | -6.9% (active) | 8.19% (active) | 51.3% | 8.25% (active) | 71.2% | 76% | -3.63% (active) | 87.8% | – | –
13 | COC(=O)c1c2c(c(C)[n+]([O-])c1C)C(=O)C(NCc1cccc(Cl)c1)=CC2=O | 7.55% (active) | 5.87% (active) | 9.37% (active) | -6% (active) | 4.17% (active) | -77.7% (active) | -42.6% (active) | 63% | 11.7% | –
14 | C#CC#CC#CC#CC#CC#CC#CC#CCC1OC[C@H](COC(=O)O[C@@H](C(=O)O[C@H]2C[C@@]3(O)[C@@H](OC(=O)c4ccccc4)[C@@H]4[C@]5(OC(C)=O)CO[C@@H]5C[C@H](O)[C@@]4(C)C(=O)[C@H](OC(C)=O)C(=C2C)C3(C)C)[C@@H](NC(=O)c2ccccc2)c2ccccc2)O1 (some centres undefined) | 88% | 7.52% (active) | 27.9% | 26.2% | 23.2% | 31.6% | 28.3% | 53.6% | 29.6% | –
